Out of some 39,000 compounds screened, about 3,300 (8.5%) were called active. The sample holds actives, similar compounds and a random draw of the others, so the mix is not that of the screen.
Tested on: HepG2
Experiment: cytotoxicity call (relative viability < 0.9)
Settings: 10 µM

Question: With `Cc1noc(C)c1NC(=O)N(C)C[C@@H]1OCCCC[C@@H](C)Oc2ccc(NS(=O)(=O)c3ccc(F)cc3)cc2C(=O)N([C@H](C)CO)C[C@@H]1C` as the compound, how does the cytotoxicity call read?
Answer: The cytotoxicity call was “inactive”.

Question: `C[C@H]1CCCCO[C@H](CN(C)S(=O)(=O)c2ccc(Cl)cc2)[C@@H](C)CN([C@@H](C)CO)C(=O)c2cc(NC(=O)Nc3ccc(F)cc3)ccc2O1` was tested. Which cytotoxicity call did it give?
Answer: Its cytotoxicity call is “inactive”.

Question: Which cytotoxicity call does the source give for `C[C@@H]1CN([C@@H](C)CO)C(=O)c2cc(NS(=O)(=O)c3cn(C)cn3)ccc2O[C@@H]1CN(C)CC1CC1` here?
Answer: Its cytotoxicity call is “inactive”.

Question: With `C[C@@H]1CN([C@@H](C)CO)C(=O)c2cc(NC(=O)Nc3ccc4c(c3)OCO4)ccc2O[C@@H]1CN(C)Cc1ccc(Cl)c(Cl)c1` as the compound, how does the cytotoxicity call read?
Answer: The cytotoxicity call was “active”.

Question: `O=C(CN1CCOCC1)NCC[C@@H]1CC[C@@H](NC(=O)Nc2ccccc2)[C@H](CO)O1` was tested. Which cytotoxicity call did it give?
Answer: The cytotoxicity call was “inactive”.

Question: Which cytotoxicity call does the source give for `Cc1ccc(S(=O)(=O)N(C)C[C@@H]2Oc3ncc(C#Cc4cccc(F)c4)cc3C(=O)N([C@H](C)CO)C[C@@H]2C)cc1` here?
Answer: Its cytotoxicity call is “active”.

Question: With `C[C@@H]1CN([C@H](C)CO)C(=O)c2cc(NC(=O)CCC(F)(F)F)ccc2O[C@H]1CN(C)Cc1ccc(C(F)(F)F)cc1` as the compound, how does the cytotoxicity call read?
Answer: The cytotoxicity call was “inactive”.

Question: For `Cc1cn([C@@H]2C[C@H](O)[C@@H](CO)O2)c(=O)[nH]c1=O`, which cytotoxicity call is on record?
Answer: Its cytotoxicity call is “inactive”.

Question: For `C[C@@H]1CCCCO[C@H](CN(C)C(=O)C2CCCCC2)[C@H](C)CN([C@H](C)CO)C(=O)c2cc(NS(=O)(=O)c3ccc(F)cc3)ccc2O1`, which cytotoxicity call is on record?
Answer: The cytotoxicity call was “inactive”.

Question: With `Cn1cnc(CCNC(=O)C[C@@H]2CC[C@@H]3[C@H](COC[C@H](O)CN3C(=O)Nc3ccc(Cl)cc3)O2)c1` as the compound, how does the cytotoxicity call read?
Answer: The cytotoxicity call was “inactive”.

Question: How did the cytotoxicity call turn out when `Cc1nc(CO)co1` was run?
Answer: The cytotoxicity call was “inactive”.

Question: `COCC#Cc1ccc([C@@H]2[C@@H](CO)N3C(=O)CN(C(=O)c4cccnc4)C[C@H]23)cc1` was tested. Which cytotoxicity call did it give?
Answer: The cytotoxicity call was “inactive”.

Question: How did the cytotoxicity call turn out when `C[C@H]1CN([C@@H](C)CO)C(=O)CCCn2nncc2CO[C@H]1CN(C)S(=O)(=O)c1ccc(Cl)cc1` was run?
Answer: The cytotoxicity call was “active”.

Question: With `C[C@@H]1CN([C@H](C)CO)C(=O)c2cc(NC(=O)CCCN(C)C)ccc2O[C@H]1CN(C)Cc1ccccc1` as the compound, how does the cytotoxicity call read?
Answer: The cytotoxicity call was “inactive”.

Question: Which cytotoxicity call does the source give for `C[C@@H]1CN([C@@H](C)CO)C(=O)c2cc(NC(=O)Nc3ccc4c(c3)OCO4)ccc2O[C@H]1CN(C)Cc1ccc(Cl)c(Cl)c1` here?
Answer: Its cytotoxicity call is “active”.

Question: Which cytotoxicity call does the source give for `C[C@H](CO)N1C[C@H](C)[C@@H](CN(C)S(=O)(=O)c2ccc(Cl)cc2)Oc2ccc(NC(=O)Nc3ccc(C(F)(F)F)cc3)cc2CC1=O` here?
Answer: The cytotoxicity call was “active”.

Question: `COC(=O)/C=C/C(=O)O` was tested. Which cytotoxicity call did it give?
Answer: Its cytotoxicity call is “inactive”.

Question: Which cytotoxicity call does the source give for `O=C(O)CNS(=O)(=O)c1ccccc1F` here?
Answer: The cytotoxicity call was “inactive”.

Question: How did the cytotoxicity call turn out when `COc1cc(C=CC(=O)O)ccc1O` was run?
Answer: The cytotoxicity call was “inactive”.

Question: With `C[C@@H]1CN([C@H](C)CO)C(=O)c2cccc(NC(=O)C3CC3)c2O[C@H]1CN(C)Cc1ccc2c(c1)OCO2` as the compound, how does the cytotoxicity call read?
Answer: The cytotoxicity call was “inactive”.

Question: How did the cytotoxicity call turn out when `COc1ccc(CN(C)C[C@@H]2Oc3c(NC(=O)c4ccc(-c5nccs5)cc4)cccc3C(=O)N([C@H](C)CO)C[C@H]2C)cc1` was run?
Answer: The cytotoxicity call was “active”.

Question: How did the cytotoxicity call turn out when `Cc1ccc(S(=O)(=O)Nc2ccc3c(c2)CC(=O)N([C@@H](C)CO)C[C@H](C)[C@@H](CN(C)Cc2ccncc2)O3)cc1` was run?
Answer: Its cytotoxicity call is “inactive”.

Question: Which cytotoxicity call does the source give for `C[C@@H]1CN([C@H](C)CO)C(=O)c2cccc(NS(=O)(=O)c3ccc(Cl)cc3)c2O[C@H]1CN(C)Cc1ccc(C(=O)Nc2ccccc2N)cc1` here?
Answer: The cytotoxicity call was “inactive”.

Question: For `C[C@H]1CN([C@@H](C)CO)C(=O)c2cccc(NS(=O)(=O)c3ccccc3)c2O[C@@H]1CN(C)Cc1ccc(-c2ccccc2)cc1`, which cytotoxicity call is on record?
Answer: Its cytotoxicity call is “inactive”.

Question: With `Cc1nc2[nH]c(C)c(CCC(=O)O)c(=O)n2n1` as the compound, how does the cytotoxicity call read?
Answer: The cytotoxicity call was “inactive”.

Question: With `C[C@@H]1CN([C@H](C)CO)C(=O)c2cc(NC(=O)CCC(F)(F)F)ccc2O[C@@H](C)CCCCO[C@@H]1CN(C)S(=O)(=O)c1ccc(F)cc1` as the compound, how does the cytotoxicity call read?
Answer: Its cytotoxicity call is “inactive”.

Question: With `CCS(=O)(=O)Nc1ccc2c(c1)C(=O)N(C)[C@@H]1CC[C@H](CC(=O)N[C@H]3CCN(Cc4ccccc4)C3)O[C@@H]1CO2` as the compound, how does the cytotoxicity call read?
Answer: Its cytotoxicity call is “inactive”.

Question: How did the cytotoxicity call turn out when `CO[C@H]1CN(C)C(=O)c2cc(NS(=O)(=O)CC(F)(F)F)ccc2OC[C@@H](C)N(Cc2cccnc2)C[C@@H]1C` was run?
Answer: Its cytotoxicity call is “inactive”.

Question: For `O=C(C[C@@H]1C[C@@H]2c3cc(NC(=O)C4CCOCC4)ccc3O[C@@H]2[C@H](CO)O1)NCc1ccc2c(c1)OCO2`, which cytotoxicity call is on record?
Answer: The cytotoxicity call was “inactive”.

Question: For `C[C@H]1CN([C@@H](C)CO)C(=O)Cc2cc(NC(=O)Nc3ccc(C(F)(F)F)cc3)ccc2O[C@H]1CN(C)C(=O)Nc1ccc(C(F)(F)F)cc1`, which cytotoxicity call is on record?
Answer: The cytotoxicity call was “active”.

Question: With `COc1cc(CCC(=O)O)oc(=O)c1` as the compound, how does the cytotoxicity call read?
Answer: Its cytotoxicity call is “inactive”.

Question: With `CO[C@@H]1CN(C)C(=O)c2ccc(NS(C)(=O)=O)cc2OC[C@@H](C)N(C(=O)CN(C)C)C[C@@H]1C` as the compound, how does the cytotoxicity call read?
Answer: The cytotoxicity call was “inactive”.

Question: `N=C(CN1CCCCC1)NO` was tested. Which cytotoxicity call did it give?
Answer: The cytotoxicity call was “inactive”.

Question: With `Cc1noc(C)c1S(=O)(=O)Nc1ccc2c(c1)C(=O)N([C@H](C)CO)C[C@@H](C)[C@H](CN(C)C(=O)Nc1ccc(C(F)(F)F)cc1)OCCCC[C@@H](C)O2` as the compound, how does the cytotoxicity call read?
Answer: Its cytotoxicity call is “active”.

Question: Which cytotoxicity call does the source give for `C[C@@H]1CCCCO[C@@H](CN(C)C(=O)Nc2ccc(F)cc2)[C@H](C)CN([C@@H](C)CO)C(=O)c2cc(NC(=O)Nc3ccc(F)cc3)ccc2O1` here?
Answer: Its cytotoxicity call is “inactive”.

Reference: the antibiotic and cytotoxicity screens of Wong et al. (2023)
